Glyco luc inh: N-linked glycosylation inhibition. D54 ERlucT glycosylation luciferase reporter, 24 h; percent of 100 nM tunicamycin response. reporter increase, % at 12.5 µM. hit rate 0.23% among 360,000. AID 588692;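 active = mean luciferase reporter signal, scaled so untreated is 0 and the glycosylation-blocking control 100, at or above a set limit in every replicate; inconclusive = mean reaches the limit but not every replicate does; inactive = mean below the limit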;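 note: luciferase carries N-glycosylation sites so blocking glycosylation raises the light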
RAD54 branch: RAD54 (human) branch migration inhibition. inhibition, % at 10.4 µM. RAD54 Holliday junction branch migration, FAM/BHQ fluorescence. hit rate 0.14% among 360,000;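 active = mean normalized replicate activity at least 40 and at least half of replicates scoring 40 or more; inconclusive = only one of the two criteria met; inactive = mean below 40 and under half of replicates reaching 40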;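 note: inhibitors cause a drop in the FAM fluorescence signal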
Target sequence (Q92698 whole entry, looked up): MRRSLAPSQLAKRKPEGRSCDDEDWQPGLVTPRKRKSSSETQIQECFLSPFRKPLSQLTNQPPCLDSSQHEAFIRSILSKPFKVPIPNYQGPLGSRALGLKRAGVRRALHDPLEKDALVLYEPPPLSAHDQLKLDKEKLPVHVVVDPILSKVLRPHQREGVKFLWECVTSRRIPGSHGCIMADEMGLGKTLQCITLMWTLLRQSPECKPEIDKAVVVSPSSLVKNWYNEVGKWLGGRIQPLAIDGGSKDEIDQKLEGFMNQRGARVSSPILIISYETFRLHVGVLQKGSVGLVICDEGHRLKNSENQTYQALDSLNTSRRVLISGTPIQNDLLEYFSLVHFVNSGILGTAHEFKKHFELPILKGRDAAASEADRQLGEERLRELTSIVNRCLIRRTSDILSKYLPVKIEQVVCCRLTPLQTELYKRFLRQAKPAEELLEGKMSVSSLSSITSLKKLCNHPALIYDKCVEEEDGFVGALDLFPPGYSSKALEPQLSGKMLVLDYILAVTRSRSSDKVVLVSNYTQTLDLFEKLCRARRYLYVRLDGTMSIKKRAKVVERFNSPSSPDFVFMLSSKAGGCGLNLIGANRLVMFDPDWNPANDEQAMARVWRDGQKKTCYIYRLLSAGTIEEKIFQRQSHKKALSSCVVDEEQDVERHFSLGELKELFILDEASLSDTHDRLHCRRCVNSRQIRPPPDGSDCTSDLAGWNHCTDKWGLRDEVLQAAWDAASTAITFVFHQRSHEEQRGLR
ABCB6 inh MLPCN: blocks the human ABCB6 transporter; hit rate 0.19% among 360,000; Q9NP58; fluorescence ratio to DMSO, % at 10 µM; K562-ABCB6 porphyrin accumulation, flow cytometry, 1 h; active compounds read low;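 active = fluorescence ratio to DMSO below 75%, the collection mean minus 3 SD; inconclusive = too few cells collected in the well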;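 note: signal is porphyrin accumulated inside mitochondria; lower ratio means ABCB6 inhibition with less porphyrin fluorescence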
Myeloid diff MLP: myeloid differentiation induction | calls only at 10 µM | hit rate 1% among 360,000 | ER-HoxA9 myeloid progenitors, lysozyme-GFP differentiation, flow cytometry;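 active = normalized GFP-positive differentiation at or above the plate's own cutoff, the solvent-only control mean plus 3 SD; inconclusive = no clear call, values can overlap the other calls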;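 note: cells exposed to compound for four days before flow analysis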
Vif inh: inhibitors of HIV Vif; hit rate 0.35% among 340,000; inhibition, % at 7.49 µM; AID 602346; HEK293T cells, Vif self-association by quenched fluorescence, imaging, 24 h; in the data active = inhibition above about 50%, passing the limit was not always enough; inconclusive = no clear call, values can overlap the other calls; inactive = below about 31%
Of the large screens only hits and unclear results are named; the others gave an inactive call; ! = a repeat was not active. An excerpt weighted towards active compounds, which were near 1.6% of everything screened.

Oc1ccc(C(=S)N2CCCC2)cc1	none
CC(NC(=O)c1ccc([N+](=O)[O-])o1)C12CC3CC(CC(C3)C1)C2 (stereo unspecified)	Myeloid diff MLP active
COc1ccc(OCC(=O)Nc2ccc(N3CCN(C(=O)c4ccccc4C)CC3)cc2)cc1	Myeloid diff MLP active
O=C1[C@H]2[C@@H](c3ccc(F)cc3)N3C(=O)N(c4cccc(Br)c4)C(=O)[C@@]3(Cc3ccccc3)[C@H]2C(=O)N1C1CCCCC1	Glyco luc inh 67
Nc1ccc2nc3c(=O)n(CCc4ccccc4)c(=O)[nH]c3nc2c1	Myeloid diff MLP active
Nc1c(N(Cc2ccccc2)C(=O)COc2ccc([N+](=O)[O-])cc2)c(=O)[nH]c(=O)n1Cc1ccccc1	Glyco luc inh 123.1
CCCNC(=O)C[C@@H]1C[C@H]2c3cc(NC(=O)Cc4ccncc4)ccc3O[C@H]2[C@H](CO)O1	none (no result: Glyco luc inh, ABCB6 inh MLPCN, Myeloid diff MLP, Vif inh)
N#C/C(=C\c1ccc(F)cc1)c1nc(-c2ccco2)cs1	Vif inh 59 (no result: RAD54 branch)
COc1ccc(C(=O)/C=C\c2ccc(NC(=O)c3cccs3)cc2)cc1	Glyco luc inh 48
CCCNC(=O)[C@H]1[C@H](CO)[C@H]2Cn3c(ccc(-c4ccc(F)cc4)c3=O)[C@@H]1N2CCC	none (no result: Glyco luc inh, ABCB6 inh MLPCN, Myeloid diff MLP, Vif inh)
C/C(O)=C(\C#N)c1nc2ccccc2[nH]1	Vif inh 51
CC(C)C#Cc1ccc2c(c1)O[C@H](CN(C)C)[C@@H](C)CN([C@H](C)CO)S2(=O)=O	none (no result: Glyco luc inh, ABCB6 inh MLPCN, Myeloid diff MLP, Vif inh)
COc1cccc(S(=O)(=O)N[C@@H]2C=C[C@H](CC(=O)NCc3ccc(F)cc3)O[C@@H]2CO)c1	none (no result: Glyco luc inh, ABCB6 inh MLPCN, Myeloid diff MLP, Vif inh)
CCC(=O)Nc1ccc2c(c1)OC[C@H](C)N(CCc1ccccc1)C[C@@H](C)[C@@H](OC)CN(C)C2=O	none (no result: Glyco luc inh, ABCB6 inh MLPCN, Myeloid diff MLP, Vif inh)
O=C(COc1cccc2cccnc12)NCC(F)(F)F	none
Cc1c(-c2cccc(Cl)c2)nc2ccccc2c1C(=O)OC/C(O)=C(\C#N)c1nc2ccccc2[nH]1	Glyco luc inh 63
COc1ccc2c(c1)OC[C@H]1[C@H]2N2C(=O)c3cc(Cl)ccc3NC(=O)[C@@]2(C)[C@H]1c1ccccc1	none
CC1CCN(CCCNC(=O)c2ccc3c(=O)n(Cc4ccc(Cl)cc4)c(=S)[nH]c3c2)CC1	none
CCNC(=O)C[C@H]1CC[C@@H]2[C@H](COC[C@@H](O)CN2C(=O)Nc2c(C)noc2C)O1	none (no result: Glyco luc inh, ABCB6 inh MLPCN, Myeloid diff MLP, Vif inh)
C[C@@H]1CN([C@H](C)CO)C(=O)c2cccc(NS(=O)(=O)c3ccccc3)c2O[C@H]1CN(C)S(=O)(=O)c1ccc(Cl)cc1	none (no result: Glyco luc inh, ABCB6 inh MLPCN, Myeloid diff MLP, Vif inh)
C[C@@H]1CN([C@H](C)CO)C(=O)c2cc(NC(=O)NC3CCCCC3)ccc2O[C@@H](C)CCCCO[C@@H]1CN(C)S(=O)(=O)c1cn(C)cn1	none (no result: Glyco luc inh, ABCB6 inh MLPCN, Myeloid diff MLP, Vif inh)
CC(=O)Nc1ccc(S(=O)(=O)NCCSCc2c(Cl)cccc2Cl)cc1	none
O=C(NC1CCCC(C(F)(F)F)C1)c1ccc([N+](=O)[O-])o1 (stereo unspecified)	Glyco luc inh 29.1, Myeloid diff MLP active
CC(C)=CCC/C(C)=C/CNC(=O)CC1C[C@H](C(=O)N2CCCCC2)[C@@]2(C)c3[nH]c4ccccc4c3CCN2C1=O (stereo partly specified)	none (no result: Vif inh)
C=C1C[C@]23C[C@@]1(O)CC[C@H]2[C@@]12C=C[C@H](O)[C@@](C)(C(=O)O1)[C@H]2[C@@H]3C(=O)O	Myeloid diff MLP active!
CCOC(=O)c1cc(C#N)c(SC)nc1C	none (no result: RAD54 branch)
CN(C)CCNC(=O)c1cccc2[nH]c(-c3ccncc3)nc12	Glyco luc inh 68 (no result: RAD54 branch, Myeloid diff MLP)
COc1ccc([C@H]2C[C@@H](n3cc(COC(=O)c4ccccc4)nn3)[C@H](O)CN2C(=O)C2CCCCC2)cc1	none
O=C(NCC[C@@H]1CC[C@@H](NC(=O)c2ccc3c(c2)OCO3)[C@H](CO)O1)Nc1ccc(Cl)cc1	none (no result: Glyco luc inh, ABCB6 inh MLPCN, Myeloid diff MLP, Vif inh)
COc1ccc(NC(=O)/C(C#N)=C\c2ccc(N3CCOCC3)o2)cc1	none (no result: RAD54 branch, Vif inh)
O=C(c1ccc(Cl)c(S(=O)(=O)N2CCCC2)c1)N1CCN(Cc2ccccc2)CC1	none
COc1ccc(NC(=O)C2(C)Cc3c(-c4cccc(NC(C)=O)c4)ccnc3O2)cn1 (stereo unspecified)	Myeloid diff MLP inconclusive, Vif inh 58.4
CO[C@@H]1CN(C)C(=O)c2ccc(NC(=O)C3CC3)cc2OC[C@H](C)N(Cc2ccncc2)C[C@@H]1C	none (no result: Glyco luc inh, ABCB6 inh MLPCN, Myeloid diff MLP, Vif inh)
O=c1cc(-c2ccccc2)[nH]n1-c1nc2ccccc2[nH]1	Glyco luc inh 41
COc1ccc(-c2ccc3c(c2)O[C@@H](CN(C)Cc2cccnc2)[C@@H](C)CN([C@H](C)CO)S3(=O)=O)cc1	none (no result: Glyco luc inh, ABCB6 inh MLPCN, Myeloid diff MLP, Vif inh)
COc1ccc(Cl)cc1C(=O)NCCN(C)C	none
CCCNC(=O)N1C[C@@H](O)COC[C@H]2O[C@@H](CC(=O)N3CCC(Cc4ccccc4)CC3)CC[C@@H]21	none (no result: Glyco luc inh, ABCB6 inh MLPCN, Myeloid diff MLP, Vif inh)
Cc1cccc([C@@H]2[C@@H]3C(=O)N(Cc4ccccc4)C(=O)[C@@H]3[C@]3(Cc4ccccc4)C(=O)N(c4cccc(Cl)c4)C(=O)N23)c1	Glyco luc inh 41
O=C(O)/C=C/c1ccc2ccccc2n1	none
COc1ccc(-n2nc3c(N4CCC(C(=O)N5CCC(C)CC5)CC4)nnc(C)c3c2C)cc1	Myeloid diff MLP active
CCCCOc1ncnc2c1[nH]c1ccccc12	Vif inh 88.3
O=[N+]([O-])c1ccc(COP(=O)(O)OCc2ccc([N+](=O)[O-])cc2)cc1	Myeloid diff MLP active!
COc1ccc(OC)c(S(=O)(=O)Nc2ccc3c(c2)n(C)c(=O)n3C)c1	Glyco luc inh 28.2
CC1CCN(c2cc(C#N)c(C#N)cc2[N+](=O)[O-])CC1	Vif inh 90
S=C(NCCNC(=S)Nc1ccccc1Cl)Nc1ccccc1Cl	none (no result: Vif inh)
CN(C)C(=O)C[C@@H]1CC[C@H]2[C@@H](COC[C@@H](O)CN2CC2CCCCC2)O1	none (no result: Glyco luc inh, ABCB6 inh MLPCN, Myeloid diff MLP, Vif inh)
CN1C(=O)CSc2ccc(NC(=O)Nc3ccccn3)cc21	Glyco luc inh 31.2 (no result: RAD54 branch)
CC(C)CC#Cc1ccc2c(c1)O[C@H](CN(C)Cc1cccc(F)c1)[C@H](C)CN([C@@H](C)CO)S2(=O)=O	none (no result: Glyco luc inh, ABCB6 inh MLPCN, Myeloid diff MLP, Vif inh)
CN1CCN(C(=O)C[C@H]2C[C@@H]3c4cc(NC(=O)CC5CC5)ccc4O[C@@H]3[C@@H](CO)O2)CC1	none (no result: Glyco luc inh, ABCB6 inh MLPCN, Myeloid diff MLP, Vif inh)
COc1ccc(CC(=O)Nc2ccc(-c3ccc4nnc(C)n4n3)cc2)cc1OC	Glyco luc inh 30
CCCCCN(C(=O)CCC(=O)OCc1ccccc1C)c1c(N)n(CCCC)c(=O)[nH]c1=O	none
N#CCSc1ccccc1NC(=O)COC(=O)Cc1c[nH]c2ccccc12	Myeloid diff MLP active (no result: RAD54 branch)
CCOC(=O)c1sc(-c2ccc(Br)cc2)cc1N	none
CCCN(C)C[C@@H]1OCCCC[C@@H](C)Oc2ccc(NC(=O)CCC(F)(F)F)cc2C(=O)N([C@@H](C)CO)C[C@@H]1C	none (no result: Glyco luc inh, ABCB6 inh MLPCN, Myeloid diff MLP, Vif inh)
